{"source": "PubChem BioAssay (Tox21)", "note": "Inconclusive results are not listed. A number with no mark means an inactive call. Calls come from the whole dose curve; as a rule, active = well fitted cell-killing curve with a large enough effect in the repeat runs; inconclusive = weak or mixed curves, or effect the other way; inactive = flat fitted curve, though single readings scatter. % is set by controls: 0 for no effect and ±100 for the full control effect.", "data": [{"test": "qHTS assay to identify small molecule agonists of the androgen receptor (AR) signaling pathway in the presence of an antagonist - cell viability counter screen (AID 1259379); note: nearly all actives have a fitted effect of over 25% in size", "details": "MDA-kb2 viability, CellTiter-Fluor, 16 h; series mostly up to 92.4 µM; activity change, negative = cytotoxicity: at the top concentration", "excerpt": "National Center for Advancing Translational Sciences [NCATS]\nNIH Chemical Genomics Center [NCGC]\nU.S. Environmental Protection Agency [EPA]\nNational Institutes of Environmental Health Sciences [NIEHS]\nNational Toxicology Program [NTP]\nU.S. Food and Drug Administration [FDA]\nAndrogen receptor (AR) is an important member of nuclear receptor family. Its signaling plays a critical role in AR-dependent prostate cancer and other androgen related diseases. Considerable attention has been given in the past decades to develop methods to study and screen for the environmental chemicals that have the potential to interfere with metabolic homeostasis, reproduction, developmental and behavioral functions. Therefore AR binding assay for screening against androgen agonists and antagonists can be used to identify potential endocrine disruptors.\nMDA-kb2 cells (from ATCC, deposited by Wilson et al.) are human breast carcinoma cells that were stably transfected with a luciferase reporter gene under control of the MMTV promoter that contains response elements for both androgen receptor (AR) and glucocorticoid receptor (GR). This particular screening for measuring luciferase reporter gene activity using MDA-kb2 cells against Tox21 10K library compounds is a confirmation study on agonist mode screening in the presence of AR-antagonist compound (Nilutamide) at 3.0uM final concentration. The cytotoxicity of the compounds was tested in parallel by measuring the cell viability using CellTiter-Fluor assay system (Promega, Madison, WI) in the same wells.\nTox21 Assay Protocol Summary:\nMDA-kb2 cells (cells cultured without CO2) were dispensed at 3,000 cells/well in 4uL of culture medium into white wall/solid-bottom 1536-well plates (Corning Life Sciences, Corning, NY) using a Multidrop Combi (Thermo Fisher Scientific Inc., Waltham, MA) dispenser. The assay plates were incubated at 37C and 0% CO2 for 5hr. One uL of 3.0uM (final concentration) Nilutamide or assay buffer was added using two separate tips of Flying Reagent Dispenser (FRD, Aurora Discovery, San Diego, CA). Then 23nL of compounds dissolved in DMSO at 15 concentrations and positive controls were transferred to the assay plates using a Pintool station (Wako, San Diego, CA). The assay plates were incubated at 37C and 0% CO2 for 16 hr. After 15hr incubation at 37C, 1uL/well CellTiter-Fluor reagent (Promega Corporation) was added to each well of the assay plates using FRD. After 1hr incubation at 37C and 0% CO2, the fluorescence signal was measured using a ViewLux plate reader (PerkinElmer, Shelton, CT).", "values": [{"smiles": "ICCc1ccccc1", "activity change, negative = cytotoxicity": "0.298%"}, {"smiles": "CCOC(=O)C1CC(=O)C(=C(O)C2CC2)C(=O)C1", "note": "(stereo not given)", "activity change, negative = cytotoxicity": "4.68%"}, {"smiles": "C[C@@H](N)C(=O)O", "activity change, negative = cytotoxicity": "7.31% [at 42.5 µM]"}, {"smiles": "O=C(CC(=O)C(F)(F)F)c1ccccc1", "activity change, negative = cytotoxicity": "-10.7%"}, {"smiles": "O=C1CCCc2ccccc21", "activity change, negative = cytotoxicity": "-0.37%"}, {"smiles": "CCC1(C)NC(=O)NC1=O", "note": "(stereo not given)", "activity change, negative = cytotoxicity": "0.288%"}, {"smiles": "Cc1ccc(C=O)s1", "activity change, negative = cytotoxicity": "1.12%"}, {"smiles": "CC(=O)O[C@H]1CC[C@@]2(C)C(=CC[C@@H]3[C@@H]2CC[C@]2(C)C(C(C)=O)=CC[C@@H]32)C1", "activity change, negative = cytotoxicity": "2.88% [at 42.5 µM]"}, {"smiles": "COc1cc(C)ccc1C(C)C", "activity change, negative = cytotoxicity": "1.74%"}, {"smiles": "O=C(O)[C@@H]1CSCN1", "activity change, negative = cytotoxicity": "0.303% [at 42.5 µM]"}, {"smiles": "NCCCN1CCN(CCCN)CC1", "activity change, negative = cytotoxicity": "0.451%"}, {"smiles": "CC(C)(CO)[C@@H](O)C(=O)NCCC(=O)O", "activity change, negative = cytotoxicity": "0.14%"}, {"smiles": "CCN[C@H]1CN(CCCOC)S(=O)(=O)c2sc(S(N)(=O)=O)cc21", "activity change, negative = cytotoxicity": "1.36% [at 42.5 µM]"}, {"smiles": "Nc1cccc(S(=O)(=O)O)c1", "activity change, negative = cytotoxicity": "0.165%"}, {"smiles": "CC/C=C\\CCOC(=O)C(C)C", "activity change, negative = cytotoxicity": "2.28%"}, {"smiles": "CC1(C)S[C@@H]2[C@H](NC(=O)C(C(=O)O)c3ccccc3)C(=O)N2[C@H]1C(=O)O", "note": "(stereo not given in full)", "activity change, negative = cytotoxicity": "0.679% [at 42.5 µM]"}, {"smiles": "Cc1cn([C@@H]2O[C@H](CO)[C@@H](O)[C@@H]2F)c(=O)[nH]c1=O", "activity change, negative = cytotoxicity": "2.24% [at 42.5 µM]"}, {"smiles": "Cc1ccc([N+](=O)[O-])cc1Cl", "activity change, negative = cytotoxicity": "-0.61%"}, {"smiles": "O=C1CCN(c2ccccc2)N1", "activity change, negative = cytotoxicity": "3.38%"}, {"smiles": "O=CCCc1ccccc1", "activity change, negative = cytotoxicity": "0.583%"}, {"smiles": "CCOc1ccc(OCC)c(Cl)c1", "activity change, negative = cytotoxicity": "0.543%"}, {"smiles": "FC(F)(F)c1ccccc1", "activity change, negative = cytotoxicity": "0.553%"}, {"smiles": "COC(C)CCO", "note": "(stereo not given)", "activity change, negative = cytotoxicity": "3.07%"}, {"smiles": "CCCCC(=O)O[C@]1(C(=O)CO)[C@H](C)C[C@H]2[C@@H]3CCC4=CC(=O)C=C[C@]4(C)[C@@]3(F)[C@@H](O)C[C@@]21C", "activity change, negative = cytotoxicity": "3.01% [at 42.5 µM]"}, {"smiles": "CC(C)NC[C@@H](O)COc1cccc2ccccc12", "activity change, negative = cytotoxicity": "0.829% [at 42.5 µM]"}, {"smiles": "CC(C)Nc1nc(N)nc(Cl)n1", "activity change, negative = cytotoxicity": "3.45%"}, {"smiles": "CCOC(=O)c1cc(=O)c2c(OCC(COc3cccc4oc(C(=O)OCC)cc(=O)c34)OC(=O)[C@@H](N)CCCCN)cccc2o1", "activity change, negative = cytotoxicity": "-0.0604% [at 42.5 µM]"}, {"smiles": "O=Cc1ccc(F)c(Br)c1", "activity change, negative = cytotoxicity": "1.03%"}, {"smiles": "Cc1nc(N)nc(N)c1-c1ccc(Cl)c(Cl)c1", "activity change, negative = cytotoxicity": "-4.84% [at 42.5 µM]"}, {"smiles": "CC(=O)OC(C)OC(C)=O", "activity change, negative = cytotoxicity": "1.23%"}, {"smiles": "FC(F)(F)C(F)(F)C(F)(F)C(F)(F)C(F)(F)C(F)(F)C(F)(F)C(F)(F)Br", "activity change, negative = cytotoxicity": "1.34% [at 42.5 µM]"}, {"smiles": "Cc1cc2nc(N)sc2cc1C", "activity change, negative = cytotoxicity": "-6.03%"}, {"smiles": "Cc1nnc(SCC2=C(C(=O)O)N3C(=O)[C@@H](NC(=O)Cn4cnnn4)[C@H]3SC2)s1", "activity change, negative = cytotoxicity": "-0.372% [at 42.5 µM]"}, {"smiles": "CCCCNc1cc(C(=O)O)cc(S(N)(=O)=O)c1Oc1ccccc1", "activity change, negative = cytotoxicity": "2.63% [at 42.5 µM]"}, {"smiles": "COc1cc(N)c(Cl)cc1C(=O)NC1CCN(Cc2ccccc2)CC1", "activity change, negative = cytotoxicity": "-4.41% [at 42.5 µM]"}, {"smiles": "N#Cc1ccc(C(c2ccc(C#N)cc2)n2cncn2)cc1", "activity change, negative = cytotoxicity": "-0.563% [at 42.5 µM]"}, {"smiles": "OCCN(CCO)CCN(CCO)CCO", "activity change, negative = cytotoxicity": "-0.126%"}, {"smiles": "CN(C)C(=O)NC1(c2ccccc2)CCN(CCC[C@]2(c3ccc(Cl)c(Cl)c3)CCCN(C(=O)c3ccccc3)C2)CC1", "activity change, negative = cytotoxicity": "-7% [at 19 µM]"}, {"smiles": "CCC(=O)Nc1ccc(O)cc1", "activity change, negative = cytotoxicity": "2.89% [at 42.5 µM]"}, {"smiles": "Cc1cc(NS(=O)(=O)c2ccc(N)cc2)nc(C)n1", "activity change, negative = cytotoxicity": "2.29% [at 42.5 µM]"}]}]}
